# Source: PubChem (National Center for Advancing Translational Sciences (NCATS))
# A selection: hits, their analogues and other compounds. The true share with any hit is near 11%.
# HP1b binding inh – HP1-beta chromodomain-methylated histone interaction inhibition | P83916 | AlphaScreen HP1-beta / biotin-H3K9me3 peptide binding | Potency, µM (top dose mostly 114 µM), actives largely listed as inhibitors | 0.56% of 390,000 active | AID 540317; also: nearly all actives have a fitted effect of over 70% in size
# Target sequence (P83916 whole entry, looked up): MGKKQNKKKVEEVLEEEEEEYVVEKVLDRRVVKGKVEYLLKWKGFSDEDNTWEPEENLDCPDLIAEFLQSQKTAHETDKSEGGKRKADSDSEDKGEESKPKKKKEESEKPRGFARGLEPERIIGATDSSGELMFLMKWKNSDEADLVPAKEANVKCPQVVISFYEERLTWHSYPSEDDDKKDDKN
#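 AlphaScreen: HP1-beta (50 nM) preformed 30 min with biotin-H3(1-18)K9me3 peptide (50 nM) in PBS pH 7.4, 0.01% Tween-20. Compound added for 30 min at RT, then streptavidin donor/nickel chelate acceptor beads (10 ug/mL) for 30 min.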
# JMJD2A Tudor inh – inhibitors of human JMJD2A Tudor domain; AlphaScreen JMJD2A-Tudor / H3K4me3 peptide binding; 4.4% of 390,000 active; Potency, µM (series often up to 114 µM), actives largely listed as inhibitors; AID 504339; also: nearly all actives have a fitted effect of over 50% in size
# L3MBTL1 block – L3MBTL1 (human) inhibition | 0.66% of 230,000 active | Potency, µM (titrated, usually from 57.1 µM), actives largely listed as inhibitors | AlphaScreen L3MBTL1–H3K9me1 peptide binding | AID 485360; also: nearly all actives have a fitted effect of over 60% in size
#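 Displacement of a biotinylated histone H3(1-15) peptide monomethylated at Lys9 (75 nM) from L3MBTL1 (50 nM) was measured by AlphaScreen after a 30 min room-temperature compound incubation; cefsulodin titration served as intraplate control.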
# BAZ2B block – inhibitors of human BAZ2B bromodomain | Q9UIF8 | AlphaScreen BAZ2B-H3K14Ac peptide displacement | Potency, µM (highest dose often 114 µM), hits mostly inhibitors | 4.4% of 360,000 active | AID 504333; also: nearly all actives have a fitted effect of over 60% in size
#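 Inhibition is scored as reduced AlphaScreen emission. The BAZ2B/b-H3(5-23)K14Ac complex (50 nM each) in PBS pH 7.4, 0.01% Tween-20 meets compound (up to 110 uM) for 30 min at RT before bead addition.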
# G9a block – blocks human histone lysine methyltransferase G9a. G9a H3K9 monomethylation, AlphaScreen, 2 h. AID 504332. 8.8% of 350,000 active. Potency, µM (titrated, usually from 102 µM), actives largely listed as inhibitors. Q96KQ7; also: nearly all actives have a fitted effect of over 75% in size
# Target sequence (Q96KQ7 913-1193 limits assumed): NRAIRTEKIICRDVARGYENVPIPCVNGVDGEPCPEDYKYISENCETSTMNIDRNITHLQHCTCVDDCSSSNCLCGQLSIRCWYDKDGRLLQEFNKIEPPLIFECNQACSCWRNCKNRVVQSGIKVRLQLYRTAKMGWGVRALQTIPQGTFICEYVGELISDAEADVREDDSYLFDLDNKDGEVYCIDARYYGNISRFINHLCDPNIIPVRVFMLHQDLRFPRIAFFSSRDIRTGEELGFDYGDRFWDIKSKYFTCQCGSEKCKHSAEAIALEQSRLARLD
#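 Compounds were preincubated with 20 nM G9a for 15 min, after which biotinylated H3K9 peptide (500 nM) and SAM (20 uM) started a 2 h room-temperature reaction. Monomethylated product was quantified by antibody-based AlphaScreen chemiluminescence.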
# A number is an active result; . = inactive; ? = inconclusive; / = no result shown; [ ] = dose if it differs, or a comment. Calls follow the shape of the dose curve; as a rule, active = well fitted inhibition curve with a large enough effect; inconclusive = small, poorly fitted or top-dose-only effect; inactive = no such curve, though single readings can be large or run the other way.
SMILES,HP1b binding inh,JMJD2A Tudor inh,L3MBTL1 block,BAZ2B block,G9a block
Cc1ccc(Cc2nc3ccccc3nc2SCC(=O)N2CCCCC2)cc1,.,.,/,.,.
COc1cc(OC)cc(OCC(O)Cn2ccnc2)c1 (stereo unspecified),.,.,.,.,.
Cc1cc(C)cc(OCC(=O)NCC2(N(C)C)CCCCC2)c1,.,.,/,.,.
C=CCc1ccccc1OCC(O)CN1CCN(c2ccccc2OC)CC1 (stereo unspecified),.,.,.,.,.
N#C/C(=C/c1ccc(N2CCOCC2)o1)c1ccc(Cl)cc1,.,56µM,.,45µM,?
COc1cccc(C(=O)Nc2nc(-c3nnn(-c4ccccc4C(F)(F)F)c3C)ns2)c1,.,.,/,.,.
Cc1cc2c(s1)c1cnn(Cc3c(F)c(F)cc(F)c3F)c(=O)c1n2C,/,.,/,/,/
Cc1cc(/C=C2/NC(=O)N(c3ccccc3)C2=O)c(C)n1-c1cccnc1,?,.,.,?,?
COc1ccc(CCNc2oc(COc3ccccc3F)nc2C#N)cc1OC,?,.[11.4 µM],.,?,45µM
COc1cc(/C=N/Nc2nc3ccccc3[nH]2)ccc1O,.,.,.,?,.
CCc1ccc(NC(=O)c2sc3nc(C)cc(C)c3c2NC(=O)c2ccccc2OC)cc1,.,.,/,.,.
COc1cc(OC)cc(C(=O)N[C@H](C(=O)Nc2nc3ccc(S(C)(=O)=O)cc3s2)C(C)C)c1,.,.,/,.,40µM
O=C(Nc1ccc(S(=O)(=O)N2CCCC2)cc1)c1c(F)cccc1F,.,.,/,.,.
CC(C)c1ccc(NC2CCCN(C(=O)c3cnn(C(C)C)c3)C2)cc1 (stereo unspecified),.,.,/,.,.
Cc1nnc(SCc2ccc([N+](=O)[O-])cc2)o1,.,12.6µM,.,?,.
CC(C)OC(=O)c1ccc(NCc2cc(O)ccc2O)cc1,40µM,4µM,/,/,/
CCCOc1cccc(C2/C(=C(/O)c3ccc(OC)cc3)C(=O)C(=O)N2CCN(C)C)c1 (stereo unspecified),.,.,.,.,50.1µM
CCc1ccccc1N(CC(=O)N1CCN(c2ccccc2)CC1)S(C)(=O)=O,.,79.4µM,.,/,.
OCCCc1n[nH]c(=S)n1-c1ccccc1,.,.,.,.,?
CC1(C)CC(N2CCCC2)=CC(=[N+]2CCCC2)C1,.,.,?,79µM,?
Cc1ccc(S(=O)(=O)/N=C2/NC(=O)/C(=C/c3ccccn3)S2)cc1,.,.,.,.,56.2µM
CC(=O)/C(N=Nc1cc2c(cc1[N+](=O)[O-])OCCO2)=C(\C)O,.,17.8µM,.,.,.
Cc1ccc2[nH]c(=O)c(C(c3nnnn3Cc3ccccc3)N3CCc4ccccc43)cc2c1 (stereo unspecified),.,?,/,?,28.2µM
CCOc1cc(CN2CCN(C(=O)c3ccco3)CC2)ccc1OC,?,5.62µM,.,50.1µM,.[12.7 µM]
O=C(c1cccc(C(F)(F)F)c1)N1CCN(C2CCCCC2)CC1,.,.,.[11.4 µM],.,.
SMILES,HP1b binding inh,JMJD2A Tudor inh,L3MBTL1 block,BAZ2B block,G9a block
Cc1ccccc1C(=O)N1CCC(C(=O)OCc2ccccn2)CC1,.,.,.,/,/
Cc1sc(NC(=O)C2CCCC2)c(C#N)c1C,?,.,.,.,7.08µM
CCCOc1ccc(/C(O)=C2\C(=O)C(=O)N(CCCOC)C23C(=O)N(C)c2ccccc23)cc1 (stereo unspecified),.,.,.,.,.[2.33 µM]
CC1CCN(CCOCCOc2ccccc2-c2ccccc2)CC1,?,3.16µM,.,?,28.2µM
CCOc1ccccc1N1CC(C(=O)N2CCc3ccccc32)CC1=O (stereo unspecified),.,.,.,.,.
O=C(COC(=O)CNC(=O)C1CCCCC1)NC1CCCC1,.,.,/,/,/
COc1ccc(OC)c(S(=O)(=O)NC(N)=NCCc2ccccc2OC)c1,/,/,/,.,.
O=C(NC1CCCC1)c1ccc2c(c1)N(Cc1ccc(C(F)(F)F)cc1)C(=O)c1ccccc1S2,.,.,/,/,.
CC(C)c1ccc(C2C(C(=O)c3ccco3)=C(O)C(=O)N2CCN2CCOCC2)cc1 (stereo unspecified),.,.,/,.,50µM
Cc1cccc(CCNC(=O)CCc2c(C)nc3c(c(C)nn3-c3ccccc3)c2C)c1,.,.,/,.,.
CCN1CCN(C(=S)c2ccc(OC)cc2)CC1,.,.,.,.,11µM
O=C(CSc1nc2ccsc2c(=O)n1Cc1ccccc1Cl)NCc1ccc(F)cc1,.,.,/,.,.
O=C(Nc1c(C(=O)O)[nH]c2ccccc12)c1cccc(C(F)(F)F)c1,?,.,.,.,?
COc1cc(C2C(C#N)=C(N)Oc3cc(C)n(Cc4ccccn4)c(=O)c32)cc2c1OCO2 (stereo unspecified),/,/,.,?,50µM
CCc1ccc(CNC(=O)c2cnc3sc(N(CC)CC)nn3c2=O)cc1,.,.,/,.,.
CC1=CC(C)(C)N2C(=O)C(=Nc3ccc(O)cc3)c3cccc1c32,40µM,.[11.4 µM],11µM,35µM,5µM
O=C(CSc1nnc(-c2ccncc2)s1)Nc1ccc(Cl)c(C(=O)O)c1,.,.,/,?,50.1µM
CC(CNC(=O)C1CCCCC1)NC(=O)C1CCCCC1 (stereo unspecified),.,.,.,.,.
Cc1ccccc1-c1nnc(CN2CCN(C(=O)c3ccco3)CC2)o1,.,.,/,.,?
COc1ccc(CNC(=O)CS(=O)Cc2nc(-c3ccccc3C)oc2C)cc1 (stereo unspecified),.,.,/,.,?
COc1ccc(/C=C2\SC(N3CCc4ccccc4C3)=NC2=O)cc1OC,?,?,.,.,12.6µM
CCOc1cc(CN2CCCCC2)ccc1OC,.,.,.[11.4 µM],.,.
Cc1cc2c(n1-c1ccc(Cl)cc1)CC(C)(C)CC2=O,.,?,/,?,.[12.7 µM]
CCOc1ccccc1NC(=O)Cn1nnc(C(=O)NCc2ccc3c(c2)OCO3)c1N,.,.,/,.,.
COc1cccc(-c2ccc3c(N)c(C(=O)Nc4ccccc4C)sc3n2)c1,.,.,/,.,.
SMILES,HP1b binding inh,JMJD2A Tudor inh,L3MBTL1 block,BAZ2B block,G9a block
O=C1C=CC(=O)N1Cc1ccccc1,?,25µM,/,?,1.8µM
C/C(CC(C)C)=N\NS(=O)(=O)c1ccc(C)c([N+](=O)[O-])c1,.,?,.,.,31.6µM
CCN1CCN(CCOc2cccc(Cl)c2Cl)CC1,?,4µM,.,18µM,/
Cc1ccc2[nH]c(=O)c(C(c3nnnn3CC3CCCO3)N3CCCc4ccccc43)cc2c1 (stereo unspecified),.,?,.,?,50.1µM
O=S(=O)(c1ccc2c(c1)OCCO2)N1CCN(S(=O)(=O)c2cc(F)c(F)cc2F)CC1,/,.,/,/,/
COc1ccccc1-n1c(CNC(=O)c2cccc([N+](=O)[O-])c2C)n[nH]c1=S,.,20µM,/,.,?
